# CYP2C19 inhib = blockers of cytochrome P450 2C19 activity – biochemical, luminescence, ADME assay, primary screen. CYP2C19 Supersomes, luciferin-H EGE luminescence, 30 min. inhibition, % at 5 µM. 96,000 tested, 21% active. AID 778, 2007;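 active = CYP2C19 inhibition above a set limit at 5 µM in the primary screen, cut at about 50% in these data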;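 note: plate controls were negative control wells for no effect and 2.5 mM tranylcypromine positive control for full effect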
# Target sequence (P33261 whole entry, looked up): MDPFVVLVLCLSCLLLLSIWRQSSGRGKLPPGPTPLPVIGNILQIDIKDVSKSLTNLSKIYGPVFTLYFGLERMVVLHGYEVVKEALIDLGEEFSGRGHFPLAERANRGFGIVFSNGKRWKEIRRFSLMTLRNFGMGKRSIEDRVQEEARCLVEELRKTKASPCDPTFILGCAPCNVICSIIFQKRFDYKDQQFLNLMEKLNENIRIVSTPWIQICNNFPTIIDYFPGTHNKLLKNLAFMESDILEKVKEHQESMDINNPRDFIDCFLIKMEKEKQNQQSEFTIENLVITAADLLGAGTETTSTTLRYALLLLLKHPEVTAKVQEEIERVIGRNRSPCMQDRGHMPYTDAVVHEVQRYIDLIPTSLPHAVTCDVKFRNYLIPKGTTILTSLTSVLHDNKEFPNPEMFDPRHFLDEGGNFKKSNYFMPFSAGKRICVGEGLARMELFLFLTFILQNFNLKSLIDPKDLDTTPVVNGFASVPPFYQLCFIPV
# CYP2C9 act = human CYP2C9 activators, primary screen, biochemical, luminescence | 96,000 tested, 1.4% active | recombinant CYP2C9, luciferin-H conversion; stronger effect = higher value; factor 1 = untreated enzyme, 0 = blocked | AID 1024, 2008 | activation factor at 5 µM;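 active = activation factor of 2 or more for CYP2C9 at a 5 µM dose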;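 note: 0 = sulfaphenazole-blocked wells and 1 = vehicle-only wells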
# CYP2C9 inhib = blockers of cytochrome P450 2C9 activity – biochemical, luminescence, ADME assay, primary screen. P11712. CYP2C9 Supersomes, luciferin-H conversion. inhibition, % at 5 µM. 96,000 tested, 20% active. AID 777, 2007;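 active = blocking of liver enzyme CYP2C9 beyond about 50% at 5 µM, limit read from the data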
# CYP2C19 activ = human CYP2C19 activators, primary screen, biochemical, luminescence; activation factor at 5 µM; 96,000 tested, under 10 active; AID 1025, 2008; recombinant CYP2C19, luciferin-H EGE luminescence; stronger effect = higher value; 0 = fully inhibited enzyme, 1 = untreated enzyme; Cytochrome P450 2C19 (Homo sapiens), P33261;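 active = activation factor of at least 2 at 5 µM in the primary screen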;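 note: 0 = wells with 2.5 mM tranylcypromine and 1 = vehicle-only wells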
# PostGolgi ctrl = growth inhibition of yeast control strain, primary screen, counter-screen for post-Golgi transport modulator project. efflux-deficient yeast background strain, growth absorbance A615, 16 h. 98,000 tested, 5% active. inhibition, % at 10 µM
# PostGolgi yeast = phenotypic screen on post-Golgi transport, primary screen | post-Golgi transport phenotypic cell assay | inhibition, % at 10 µM | 98,000 tested, 0.9% active | AID 739, 2007;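 note: yeast cells grown in 1536-well plates; yeast grown about 18 h at 30C before absorbance read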
# An asterisk follows results filed as active; · = no result shown. Rows were chosen to be rich in hits. Some 32% of all compounds tested hit in one or more screens of this group. Cut-off read from the data, not from the text of the source, unless noted: active = inhibition above about 30%; inactive = the rest.
SMILES,CYP2C19 inhib,CYP2C9 act,CYP2C9 inhib,CYP2C19 activ,PostGolgi ctrl,PostGolgi yeast
CCN(CC)S(=O)(=O)c1cc(C(=O)N2CCc3ccccc32)ccc1Cl,28,0.7,28,0.7,14,3
Cc1ccc(/C=N/NC(=O)c2cc(C)oc2C)o1,22,1,-3,0.8,6,-3
Nc1nonc1-c1noc(N2CCOCC2)n1,·,·,·,·,9,13
Cc1cc(NCc2ccccc2)nc(N2CCOCC2)n1,-3,1,-1,1,22,8
O=C(NCc1ccc2c(c1)OCO2)C1CCC(CNS(=O)(=O)c2ccc(Cl)cc2)CC1 (stereo not drawn),-3,1,-5,1,-7,0
O=C(NC1CCCCC1)C1CCN(S(=O)(=O)c2cccc3cccnc23)CC1,55*,3.4*,-242,0.4,6,-5
Cc1cc(NCC2CCCO2)n2c(nc3ccccc32)c1C#N (stereo not drawn),4,0.9,12,1,-5,21
CN1/C(=C\C(=O)COc2ccc3c(c2)OCO3)C(C)(C)c2ccccc21,24,0.1,87*,0.8,16,0
Cc1nc2ccc(NC(=O)N3CCOCC3)cc2s1,-11,1.5,-47,1.1,1,15
OCCOCCn1c2ccccc2c2ccccc21,55*,0.8,21,0.5,-12,-3
CCOC(=O)N1CCC(Nc2nc3ccccc3n3nnnc23)CC1,29,0.5,51*,0.7,15,-3
COc1ccccc1-c1cc(C(=O)Nc2c(C)n(C)n(-c3ccccc3)c2=O)no1,-1,2.6*,-159,1,5,10
CCOc1cc(/C=N/NS(=O)(=O)c2ccccc2)ccc1OS(=O)(=O)c1ccc(C)cc1,99*,0,100*,0,1,10
O=C(c1ccco1)N1CCN(c2nc3ccccc3n3nnnc23)CC1,19,0.5,47,0.8,17,5
Cc1oc(-c2ccccc2F)nc1CS(=O)(=O)CC(=O)N1CCN(c2ccccc2)CC1,60*,0.4,65*,0.4,37*,-5
Cc1noc(C)c1C(=O)N1CCCc2ccccc21,18,1,4,0.8,5,5
O=C(NCCCn1ccnc1)c1cc(-c2cccs2)on1,79*,0.5,48,0.2,10,-3
COCCn1c(N)c(C(=O)NCc2cccs2)c2nc3ccccc3nc21,0,1,1,1,32*,6
O=c1n(Cc2ccc(Cl)cc2)c2sc3c(c2c2ncnn12)CCCC3,50,0.1,85*,0.5,93*,16
CCOc1ccc(-c2nnc(-c3ccccc3)n2-c2ccccc2)cc1,28,0.3,65*,0.7,27,7
CC1(C)CC(=O)C2=C(C1)Nc1[nH]c(=S)[nH]c(=O)c1C2c1ccccc1 (stereo not drawn),2,0.7,35,1,6,3
O=C(CN1C(=O)c2ccccc2S1(=O)=O)NCCSCc1ccco1,3,0.7,26,1,-1,-21
c1ccc2[nH]c(CSc3nnc(-c4ccncc4)o3)nc2c1,80*,0.2,81*,0.2,12,1
Cc1cccc(NC(=O)CC2NC3CCCCC3NC2=O)c1 (stereo not drawn),16,1,-2,0.8,-4,13
COc1ccc(C2=CC(c3ccc(F)cc3)n3nnnc3N2)cc1 (stereo not drawn),52*,0.1,93*,0.5,10,0
SMILES,CYP2C19 inhib,CYP2C9 act,CYP2C9 inhib,CYP2C19 activ,PostGolgi ctrl,PostGolgi yeast
CCOC(=O)c1c(NC(=O)CSc2nc(C)cc(C)c2C#N)sc(C(C)=O)c1C,24,0.8,18,0.8,4,-1
COCc1[nH]nc2c1C(c1ccccc1Cl)C(C#N)=C(N)O2 (stereo not drawn),47,0.7,34,0.5,5,5
O=C(NCc1cccs1)C1CCN(c2nccs2)CC1,84*,0.4,56*,0.2,2,-2
C#CCn1c(S(=O)(=O)Cc2ccccc2Cl)nc(-c2ccccc2)c1-c1ccccc1,13,1,-5,0.9,12,15
Cn1c(=O)c2c(nc(NCc3ccc4c(c3)OCO4)n2Cc2ccccc2)n(C)c1=O,56*,0.3,65*,0.4,18,-5
O=C(NC1CCCCC1)C(c1ccc(Cl)cc1)N(C(=O)c1cnccn1)c1ccc2c(c1)OCO2 (stereo not drawn),15,1,1,0.9,-2,-10
Cc1ccc(C(N)=S)c(C)c1,·,·,·,·,0,-4
Cc1ccc(-c2nc3ncccn3c2NC2CCCC2)o1,3,1,1,1,9,6
CCCCn1nnnc1NCc1ccc(OC)c(OC)c1OC,70*,0.7,32,0.3,9,6
C=CCNC(=O)c1cccn1-c1ccsc1C(=O)OC,25,0.9,11,0.8,0,-12
CC1CC(C)CN(C(=O)CNS(=O)(=O)c2ccc(Br)s2)C1 (stereo not drawn),50,0.7,35,0.5,18,6
COc1cc2c(cc1OC)C(C)N(C(=O)Cn1ncc3c1-c1ccccc1OC3)CC2 (stereo not drawn),14,0.8,22,0.9,11,-4
CCc1ccc(NC(=O)N(Cc2ccco2)C(C)c2cccs2)cc1 (stereo not drawn),24,0.6,42,0.8,20,-2
CCOc1cc(C(=O)Nc2ccon2)cc(OCC)c1OCC,-11,0.8,19,1.1,7,5
O=C(Nc1ccccc1F)N(CCCN1CCOCC1)Cc1cc2cc3c(cc2[nH]c1=O)OCCO3,90*,0.5,52*,0.1,0,-1
COc1ccc(CNc2nc3nc4c(c(=O)n3[nH]2)CCC4)cc1,-1,0.8,17,1,10,14
Cc1cccc(Nc2ncnc3ccccc23)c1,59*,0.5,46,0.4,-3,2
COc1ccc(-c2cn3c(C)c(C(=O)Nc4ccncc4)sc3n2)cc1,37,0.7,30,0.6,8,-1
Cc1ccc(CN(C)CCc2ccccn2)cc1,44,0.8,15,0.6,0,-4
Cc1ccc(C(C(=O)NC2CCCCC2)N(CCC(C)C)C(=O)CNC(=O)c2ccco2)o1 (stereo not drawn),53*,0.7,34,0.5,1,0
COc1ccc(CNC(=O)CSc2nc(-c3ccccc3)cc(-c3cccs3)c2C#N)cc1,28,0.3,69*,0.7,4,1

# Screening data deposited in PubChem by several laboratories.
